Laboratory results taken from paper PMC12820563, “FoxP3 forms a head-to-head dimer in vivo and stabilizes its multimerization on adjacent microsatellites”.
Over roughly 16,000 sequences, “rpm ratio (pull-down/input)” has its median near 0.94; the highest 2% begin near 1.7. The sample as a whole holds a higher share of the highest values than the screen did.

What follows are sequences tested against T1, MBP-FoxP1dN (Mus musculus, UniProt P58462 326-579) (assay: PD-seq (MBP pull-down with sequencing); 20 mM Tris-HCl pH 7.5, 100 mM NaCl, 1.5 mM MgCl2, 0.4 uM protein, 0.1 uM dsDNA library, 30 min, room temperature, amylose pull-down; high values mean tight binding). Settings: protein: recombinant; tags: His6-MBP; chain copies: 2; dsDNA, one strand shown.
T1 sequence: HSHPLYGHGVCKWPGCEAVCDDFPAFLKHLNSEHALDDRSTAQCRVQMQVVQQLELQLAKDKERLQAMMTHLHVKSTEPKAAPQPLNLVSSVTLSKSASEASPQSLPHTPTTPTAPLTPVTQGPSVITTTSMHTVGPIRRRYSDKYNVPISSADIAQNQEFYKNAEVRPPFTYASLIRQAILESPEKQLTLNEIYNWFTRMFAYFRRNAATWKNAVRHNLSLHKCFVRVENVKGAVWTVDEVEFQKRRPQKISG
In short: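 Protein and DNA were mixed at 0.4 µM and 0.1 µM and held for 30 min at room temperature in Tris pH 7.5 buffer with NaCl and MgCl2; the protein was a His6-MBP-tagged, N-terminally truncated mouse FoxP3 or FoxP1 fragment from E. coli, and the DNA a Klenow-filled double-stranded degenerate library. Amylose resin captured the complexes, which were washed three times. Binding is read as reads-per-million enrichment of pull-down versus input after Illumina sequencing, with replicates pooled.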

Sequence	binding signal
GATGATTGTTCTCCCAGCTGATGAATTTTTATTGTCGAGTAAACAAATTTTCCTAATCTTTCTGTTCAAGCGCCATCTAC	2.51 RPM ratio (pull-down/input)
GATGATTGTTCTCCCAGCTGATGAATTGAATTTATCGAGTAAACAAATTTTCCTAATCTTTCTGTTCAAGCGCCATCTAC	1.05 RPM ratio (pull-down/input)
GATGATTGTTCTCCCAGCTGATGAATTGATCTATTCGAGTAAACAAATTTTCCTAATCTTTCTGTTCAAGCGCCATCTAC	1.15 RPM ratio (pull-down/input)
GATGATTGTTCTCCCAGCTGATGAATTTTTTGCTTCGAGTAAACAAATTTTCCTAATCTTTCTGTTCAAGCGCCATCTAC	0.938 RPM ratio (pull-down/input)
GATGATTGTTCTCCCAGCTGATGAATTCTTTAGGTCGAGTAAACAAATTTTCCTAATCTTTCTGTTCAAGCGCCATCTAC	0.821 RPM ratio (pull-down/input)
GATGATTGTTCTCCCAGCTGATGAATTGGCGCTATCGAGTAAACAAATTTTCCTAATCTTTCTGTTCAAGCGCCATCTAC	0.954 RPM ratio (pull-down/input)
GATGATTGTTCTCCCAGCTGATGAATTGTGCCTATCGAGTAAACAAATTTTCCTAATCTTTCTGTTCAAGCGCCATCTAC	1.09 RPM ratio (pull-down/input)
GATGATTGTTCTCCCAGCTGATGAATTCTTTTCATCGAGTAAACAAATTTTCCTAATCTTTCTGTTCAAGCGCCATCTAC	1.07 RPM ratio (pull-down/input)
GATGATTGTTCTCCCAGCTGATGAATTGACCTCCTCGAGTAAACAAATTTTCCTAATCTTTCTGTTCAAGCGCCATCTAC	0.877 RPM ratio (pull-down/input)
GATGATTGTTCTCCCAGCTGATGAATTGTGTTAATCGAGTAAACAAATTTTCCTAATCTTTCTGTTCAAGCGCCATCTAC	1.27 RPM ratio (pull-down/input)
GATGATTGTTCTCCCAGCTGATGAATTCGGAGCATCGAGTAAACAAATTTTCCTAATCTTTCTGTTCAAGCGCCATCTAC	1 RPM ratio (pull-down/input)
GATGATTGTTCTCCCAGCTGATGAATTTTATATATCGAGTAAACAAATTTTCCTAATCTTTCTGTTCAAGCGCCATCTAC	1.11 RPM ratio (pull-down/input)
GATGATTGTTCTCCCAGCTGATGAATTTGTTTCATCGAGTAAACAAATTTTCCTAATCTTTCTGTTCAAGCGCCATCTAC	1.33 RPM ratio (pull-down/input)
GATGATTGTTCTCCCAGCTGATGAATTTTGCTCCTCGAGTAAACAAATTTTCCTAATCTTTCTGTTCAAGCGCCATCTAC	0.907 RPM ratio (pull-down/input)
GATGATTGTTCTCCCAGCTGATGAATTATTTTAGTCGAGTAAACAAATTTTCCTAATCTTTCTGTTCAAGCGCCATCTAC	1.21 RPM ratio (pull-down/input)
GATGATTGTTCTCCCAGCTGATGAATTATACCCGTCGAGTAAACAAATTTTCCTAATCTTTCTGTTCAAGCGCCATCTAC	0.898 RPM ratio (pull-down/input)
GATGATTGTTCTCCCAGCTGATGAATTTTGTTGGTCGAGTAAACAAATTTTCCTAATCTTTCTGTTCAAGCGCCATCTAC	2.26 RPM ratio (pull-down/input)
GATGATTGTTCTCCCAGCTGATGAATTACCGTGCTCGAGTAAACAAATTTTCCTAATCTTTCTGTTCAAGCGCCATCTAC	0.964 RPM ratio (pull-down/input)
GATGATTGTTCTCCCAGCTGATGAATTTGACGAATCGAGTAAACAAATTTTCCTAATCTTTCTGTTCAAGCGCCATCTAC	0.846 RPM ratio (pull-down/input)
GATGATTGTTCTCCCAGCTGATGAATTCGCTTAATCGAGTAAACAAATTTTCCTAATCTTTCTGTTCAAGCGCCATCTAC	0.936 RPM ratio (pull-down/input)
GATGATTGTTCTCCCAGCTGATGAATTAAACTAATCGAGTAAACAAATTTTCCTAATCTTTCTGTTCAAGCGCCATCTAC	1.09 RPM ratio (pull-down/input)
GATGATTGTTCTCCCAGCTGATGAATTGTATACATCGAGTAAACAAATTTTCCTAATCTTTCTGTTCAAGCGCCATCTAC	2.35 RPM ratio (pull-down/input)

Sequence	binding signal
GATGATTGTTCTCCCAGCTGATGAATTTATCCCTTCGAGTAAACAAATTTTCCTAATCTTTCTGTTCAAGCGCCATCTAC	1.05 RPM ratio (pull-down/input)
GATGATTGTTCTCCCAGCTGATGAATTTTCACAATCGAGTAAACAAATTTTCCTAATCTTTCTGTTCAAGCGCCATCTAC	1.29 RPM ratio (pull-down/input)
GATGATTGTTCTCCCAGCTGATGAATTGGCACAATCGAGTAAACAAATTTTCCTAATCTTTCTGTTCAAGCGCCATCTAC	1.34 RPM ratio (pull-down/input)
GATGATTGTTCTCCCAGCTGATGAATTAACGCGGTCGAGTAAACAAATTTTCCTAATCTTTCTGTTCAAGCGCCATCTAC	0.904 RPM ratio (pull-down/input)
GATGATTGTTCTCCCAGCTGATGAATTGGGGCACTCGAGTAAACAAATTTTCCTAATCTTTCTGTTCAAGCGCCATCTAC	0.856 RPM ratio (pull-down/input)
GATGATTGTTCTCCCAGCTGATGAATTTGGTTGTTCGAGTAAACAAATTTTCCTAATCTTTCTGTTCAAGCGCCATCTAC	1.29 RPM ratio (pull-down/input)
GATGATTGTTCTCCCAGCTGATGAATTATGTATATCGAGTAAACAAATTTTCCTAATCTTTCTGTTCAAGCGCCATCTAC	1.79 RPM ratio (pull-down/input)
GATGATTGTTCTCCCAGCTGATGAATTTATGTAATCGAGTAAACAAATTTTCCTAATCTTTCTGTTCAAGCGCCATCTAC	1.95 RPM ratio (pull-down/input)
GATGATTGTTCTCCCAGCTGATGAATTGTTGACCTCGAGTAAACAAATTTTCCTAATCTTTCTGTTCAAGCGCCATCTAC	1.88 RPM ratio (pull-down/input)
GATGATTGTTCTCCCAGCTGATGAATTATGTTCGTCGAGTAAACAAATTTTCCTAATCTTTCTGTTCAAGCGCCATCTAC	1.06 RPM ratio (pull-down/input)
GATGATTGTTCTCCCAGCTGATGAATTATATTTGTCGAGTAAACAAATTTTCCTAATCTTTCTGTTCAAGCGCCATCTAC	2.29 RPM ratio (pull-down/input)
GATGATTGTTCTCCCAGCTGATGAATTTTATTTTTCGAGTAAACAAATTTTCCTAATCTTTCTGTTCAAGCGCCATCTAC	1.96 RPM ratio (pull-down/input)
GATGATTGTTCTCCCAGCTGATGAATTGCGATAATCGAGTAAACAAATTTTCCTAATCTTTCTGTTCAAGCGCCATCTAC	1.43 RPM ratio (pull-down/input)
GATGATTGTTCTCCCAGCTGATGAATTCTCCCTCTCGAGTAAACAAATTTTCCTAATCTTTCTGTTCAAGCGCCATCTAC	0.869 RPM ratio (pull-down/input)
GATGATTGTTCTCCCAGCTGATGAATTTCCTGTTTCGAGTAAACAAATTTTCCTAATCTTTCTGTTCAAGCGCCATCTAC	0.949 RPM ratio (pull-down/input)
GATGATTGTTCTCCCAGCTGATGAATTCCTCTGATCGAGTAAACAAATTTTCCTAATCTTTCTGTTCAAGCGCCATCTAC	0.844 RPM ratio (pull-down/input)
GATGATTGTTCTCCCAGCTGATGAATTTATCTCCTCGAGTAAACAAATTTTCCTAATCTTTCTGTTCAAGCGCCATCTAC	1.08 RPM ratio (pull-down/input)
GATGATTGTTCTCCCAGCTGATGAATTATCCGCATCGAGTAAACAAATTTTCCTAATCTTTCTGTTCAAGCGCCATCTAC	1.15 RPM ratio (pull-down/input)
GATGATTGTTCTCCCAGCTGATGAATTATTCTAATCGAGTAAACAAATTTTCCTAATCTTTCTGTTCAAGCGCCATCTAC	1.2 RPM ratio (pull-down/input)
GATGATTGTTCTCCCAGCTGATGAATTATGTAATTCGAGTAAACAAATTTTCCTAATCTTTCTGTTCAAGCGCCATCTAC	1.31 RPM ratio (pull-down/input)
GATGATTGTTCTCCCAGCTGATGAATTGATGACGTCGAGTAAACAAATTTTCCTAATCTTTCTGTTCAAGCGCCATCTAC	1.06 RPM ratio (pull-down/input)
GATGATTGTTCTCCCAGCTGATGAATTGACGCGGTCGAGTAAACAAATTTTCCTAATCTTTCTGTTCAAGCGCCATCTAC	1.01 RPM ratio (pull-down/input)

Sequence	binding signal
GATGATTGTTCTCCCAGCTGATGAATTATTGTTGTCGAGTAAACAAATTTTCCTAATCTTTCTGTTCAAGCGCCATCTAC	3.22 RPM ratio (pull-down/input)
GATGATTGTTCTCCCAGCTGATGAATTACTAAGGTCGAGTAAACAAATTTTCCTAATCTTTCTGTTCAAGCGCCATCTAC	1.03 RPM ratio (pull-down/input)
GATGATTGTTCTCCCAGCTGATGAATTGATGTTTTCGAGTAAACAAATTTTCCTAATCTTTCTGTTCAAGCGCCATCTAC	2.82 RPM ratio (pull-down/input)
GATGATTGTTCTCCCAGCTGATGAATTGATAAAATCGAGTAAACAAATTTTCCTAATCTTTCTGTTCAAGCGCCATCTAC	1.14 RPM ratio (pull-down/input)
GATGATTGTTCTCCCAGCTGATGAATTATTCCTATCGAGTAAACAAATTTTCCTAATCTTTCTGTTCAAGCGCCATCTAC	1.08 RPM ratio (pull-down/input)
GATGATTGTTCTCCCAGCTGATGAATTAACTACCTCGAGTAAACAAATTTTCCTAATCTTTCTGTTCAAGCGCCATCTAC	0.879 RPM ratio (pull-down/input)
GATGATTGTTCTCCCAGCTGATGAATTTCCGAGATCGAGTAAACAAATTTTCCTAATCTTTCTGTTCAAGCGCCATCTAC	0.797 RPM ratio (pull-down/input)
GATGATTGTTCTCCCAGCTGATGAATTTTAATCCTCGAGTAAACAAATTTTCCTAATCTTTCTGTTCAAGCGCCATCTAC	0.832 RPM ratio (pull-down/input)
GATGATTGTTCTCCCAGCTGATGAATTTGTGTCATCGAGTAAACAAATTTTCCTAATCTTTCTGTTCAAGCGCCATCTAC	1.48 RPM ratio (pull-down/input)
GATGATTGTTCTCCCAGCTGATGAATTACTCCAATCGAGTAAACAAATTTTCCTAATCTTTCTGTTCAAGCGCCATCTAC	1.1 RPM ratio (pull-down/input)
GATGATTGTTCTCCCAGCTGATGAATTACCAACATCGAGTAAACAAATTTTCCTAATCTTTCTGTTCAAGCGCCATCTAC	1.94 RPM ratio (pull-down/input)
GATGATTGTTCTCCCAGCTGATGAATTTTTGCAATCGAGTAAACAAATTTTCCTAATCTTTCTGTTCAAGCGCCATCTAC	1.26 RPM ratio (pull-down/input)
GATGATTGTTCTCCCAGCTGATGAATTTTTTCTGTCGAGTAAACAAATTTTCCTAATCTTTCTGTTCAAGCGCCATCTAC	0.986 RPM ratio (pull-down/input)
GATGATTGTTCTCCCAGCTGATGAATTCTATCTGTCGAGTAAACAAATTTTCCTAATCTTTCTGTTCAAGCGCCATCTAC	0.875 RPM ratio (pull-down/input)
GATGATTGTTCTCCCAGCTGATGAATTGTTTATCTCGAGTAAACAAATTTTCCTAATCTTTCTGTTCAAGCGCCATCTAC	2.68 RPM ratio (pull-down/input)
GATGATTGTTCTCCCAGCTGATGAATTTGTTGGTTCGAGTAAACAAATTTTCCTAATCTTTCTGTTCAAGCGCCATCTAC	2.02 RPM ratio (pull-down/input)
GATGATTGTTCTCCCAGCTGATGAATTTGCATTATCGAGTAAACAAATTTTCCTAATCTTTCTGTTCAAGCGCCATCTAC	1.49 RPM ratio (pull-down/input)
GATGATTGTTCTCCCAGCTGATGAATTGTTATATTCGAGTAAACAAATTTTCCTAATCTTTCTGTTCAAGCGCCATCTAC	1.57 RPM ratio (pull-down/input)
GATGATTGTTCTCCCAGCTGATGAATTACCAATTTCGAGTAAACAAATTTTCCTAATCTTTCTGTTCAAGCGCCATCTAC	1.13 RPM ratio (pull-down/input)
GATGATTGTTCTCCCAGCTGATGAATTGGTTATTTCGAGTAAACAAATTTTCCTAATCTTTCTGTTCAAGCGCCATCTAC	1.13 RPM ratio (pull-down/input)
GATGATTGTTCTCCCAGCTGATGAATTACGTAGTTCGAGTAAACAAATTTTCCTAATCTTTCTGTTCAAGCGCCATCTAC	1.02 RPM ratio (pull-down/input)
GATGATTGTTCTCCCAGCTGATGAATTTCTAATCTCGAGTAAACAAATTTTCCTAATCTTTCTGTTCAAGCGCCATCTAC	0.82 RPM ratio (pull-down/input)
